Only a selection was taken, and hits are over-represented in it overall.
Bead autofluor – flagged as autofluorescent in microsphere protease counterscreen | compound autofluorescence counterscreen, microsphere flow cytometry; hits give high values | fluorescence intensity (test concentration not listed) | 360,000 compounds, 3.1% hits | AID 624483; in the data active = fluorescence intensity above about 16000; inconclusive = no clear call, values can overlap the other calls
TcdB GH inh – inhibitors of Clostridioides difficile toxin B glycohydrolase; P18177; TcdB glycohydrolase enzymatic assay, plate reader; inhibition, % at 9.99 µM; 350,000 compounds, 0.24% hits; AID 652162; in the data active = inhibition above about 10%
Anthrax LF prot – blocks Bacillus anthracis lethal factor protease; P15917; multiplex microsphere protease cleavage assay, LF; inhibition, % at 10 µM; 360,000 compounds, 0.12% hits; note: plate controls were buffer without enzyme for full effect and enzyme alone for no effect
BoNT F protease – blocks Botulinum neurotoxin F light chain protease. AID 588497. inhibition, % at 10 µM. 360,000 compounds, 0.22% hits. Multiplex microsphere protease cleavage assay, flow cytometry; in the data active = inhibition above about 35%, passing the limit was not always enough; inconclusive = no clear call, values can overlap the other calls; note: plate controls were buffer without enzyme for full effect and enzyme alone for no effect
BoNT A protease – BoNT A light chain protease inhibition. inhibition, % at 10 µM. AID 588499. multiplex microsphere protease substrate cleavage, flow cytometry. 360,000 compounds, 0.17% hits; note: plate controls were buffer without enzyme for full effect and enzyme alone for no effect
Numbers without * were called inactive; ? = inconclusive; nt = no result shown. Cut-off read from the data, not from the text of the source, unless noted: active = inhibition above about 30%; inconclusive = no clear call, values can overlap the other calls; inactive = below that.

SMILES	Bead autofluor	TcdB GH inh	Anthrax LF prot	BoNT F protease	BoNT A protease
COc1ccc(S(=O)(=O)N[C@H]2CC[C@H](CC(=O)N3CCC(Cc4ccccc4)CC3)O[C@@H]2CO)cc1	nt	0.1	nt	nt	nt
O=C(Nc1ccc2c(c1)OCCO2)c1c(F)cccc1F	20165*	-0.2	-4.8	2.1	?
C[C@H]1CCCCO[C@@H](CN(C)C(=O)c2ccccc2)[C@@H](C)CN([C@@H](C)CO)C(=O)c2cc(NC(=O)c3ccccc3)ccc2O1	nt	0.2	nt	nt	nt
O=C(Nc1ccc(F)cc1)C1CCN(c2nnnn2-c2ccccc2)CC1	19751*	nt	2.3	1.4	?
O=C(C[C@H]1C=C[C@H](NC(=O)Nc2ccc3c(c2)OCO3)[C@@H](CO)O1)NCc1ccc(F)cc1	nt	-0.1	nt	nt	nt
CN1C(=O)c2cc(NC(=O)c3cccc(F)c3)ccc2OC[C@@H]2O[C@@H](CC(=O)NCC3CCCCC3)CC[C@@H]21	nt	10.2*	nt	nt	nt
CCOc1ccc(/C=N/NC(=S)Nc2c(C)cccc2C)cc1	2990	nt	0.2	-8.2	-0.6
O=C(C[C@@H]1C=C[C@H](NS(=O)(=O)c2ccc(F)cc2)[C@@H](CO)O1)N1CCN(c2ccccc2)CC1	nt	-0.3	nt	nt	nt
C[C@@H]1CN([C@H](C)CO)C(=O)Cc2cc(NC(=O)C3CC3)ccc2O[C@H]1CN(C)CC1CCCCC1	nt	-1.2	nt	nt	nt
COc1cccc(CSc2nc3sc(C)c(C)c3c(=O)n2Cc2ccco2)c1	19855*	nt	-12.0	8.2	5.8
O=C(Nc1cccc(O)c1)c1cccc(S(=O)(=O)N2CCCCCC2)c1	3670	1.6	10.4	-4.5	1.6
COc1cccc(NC(=O)COC(=O)CCCc2c[nH]c3ccccc23)c1	22839*	nt	-2.6	-2.2	2.6
C=CCn1c(SCC(=O)c2cccs2)nc2sc(CC)cc2c1=O	22827*	nt	1.3	4.7	1.8
CCN(CCCNC(=O)CC(C(=O)N1CCc2ccccc21)n1ccnc1)c1ccccc1 (stereo unspecified)	18267*	nt	-12.3	5.2	6.1
COc1ccc(CN(C)C[C@@H]2OCCCC[C@@H](C)Oc3ccc(NC(=O)NC(C)C)cc3C(=O)N([C@@H](C)CO)C[C@H]2C)cc1	nt	-0.2	nt	nt	nt
CCN(Cc1ccccc1)Cc1cccc([N+](=O)[O-])c1	10649	nt	-0.5	-3.8	-0.1
CCCN(C)C[C@H]1Oc2cc(-c3cncnc3)ccc2S(=O)(=O)N([C@H](C)CO)C[C@H]1C	nt	0.4	nt	nt	nt
Cn1ccc2c(-c3cccc(C=O)c3F)cc3c(c21)C1CCC3C1 (stereo unspecified)	3712	1.4	-23.7	-67.1	18.8
CCC(CC)C(=O)c1c[nH]c(C(=O)NCCCN2CCOCC2)c1	23037*	nt	-1.9	-2.3	?
CCC1(C)Cc2c(sc3nn[nH]c(=O)c23)CO1 (stereo unspecified)	16707*	nt	-0.6	-1.9	-1.0
COc1ccc2c3c([nH]c2c1)[C@H](CO)N(C(=O)Nc1ccc(F)cc1)CC31CN(C(=O)Cc2ccncc2)C1	nt	0.4	nt	nt	nt
CC(C)c1cn(CC[C@@H]2CC[C@@H](NC(=O)C3CCCCC3)[C@H](CO)O2)nn1	nt	-1.8	nt	nt	nt
CCCCCOc1ccc(C(=O)NCC2(c3ccccc3)CCOCC2)cc1	16606*	nt	-6.1	-2.2	-1.8
CCNC(=O)[C@@H]1[C@@H](CO)[C@@H]2Cn3c(ccc(/C=C/c4ccccc4)c3=O)[C@H]1N2CC	nt	-0.8	nt	nt	nt
CCc1ccc(CN2CCN(c3ncccn3)CC2)cc1	3994	1.1	7.6	44.4*	-1.3
SMILES	Bead autofluor	TcdB GH inh	Anthrax LF prot	BoNT F protease	BoNT A protease
CC1CC2(O)c3no[n+]([O-])c3CCC2N1O (stereo unspecified)	22460*	nt	-0.8	2.7	2.5
Cc1nnc(N2CCCC(C(=O)NCc3ccccc3F)C2)c2nn(-c3ccccc3)c(C)c12 (stereo unspecified)	13838	1.4	-1.5	12.8	-6.8
COc1c(/C=N/Nc2nc(N3CCCCC3)nc(N3CCCCC3)n2)cccc1[N+](=O)[O-]	11568	nt	3.9	-11.7	-1.9
CN1CCc2nc3sc(C#N)c(N)c3c(-c3cccs3)c2C1	19864*	2.0	-0.7	-12.2	15.1
O=C(Nc1ccc(F)cc1)c1cnc(-c2ccccc2)nc1-c1ccccc1	18660*	nt	-8.3	7.7	?
O=C(Nc1cc(C(F)(F)F)ccc1N1CCOCC1)c1ccc2ccccc2n1	19909*	nt	-5.4	-1.6	0.5
O=C(CSc1nnc(-c2cnccn2)n1Cc1ccco1)c1ccc2ccccc2c1	21448*	nt	0.4	-3.2	?
Cc1ccc(-n2c(N)c(C(=O)NCc3ccco3)sc2=S)cc1	2957	nt	-5.5	3.0	-1.0

Screening results as filed in PubChem BioAssay.
